From PMC6919601, “Identification of Plasmodium dipeptidyl aminopeptidase allosteric inhibitors by high throughput screening” (PLoS ONE, 2019) come the findings set out here.

Out of some 110,000 compounds screened, about 230 (0.21%) showed an effect of 50% or more. The sample as a whole holds a higher share of strong results than the screen did.
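Further: 30 min substrate incubation versus DMSO and 10 µM JCP410 controls.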

For the assay, the target named is DPAP1 (Plasmodium falciparum, UniProt Q8IIJ9). The assay is described as follows: primary screen, percent inhibition; read by cleavage of a fluorogenic dipeptide substrate; higher = more effect of the substance. Set-up: species or system P. falciparum D10 trophozoite lysates; single well.
DPAP1, sequence (Q8IIJ9 whole entry, looked up): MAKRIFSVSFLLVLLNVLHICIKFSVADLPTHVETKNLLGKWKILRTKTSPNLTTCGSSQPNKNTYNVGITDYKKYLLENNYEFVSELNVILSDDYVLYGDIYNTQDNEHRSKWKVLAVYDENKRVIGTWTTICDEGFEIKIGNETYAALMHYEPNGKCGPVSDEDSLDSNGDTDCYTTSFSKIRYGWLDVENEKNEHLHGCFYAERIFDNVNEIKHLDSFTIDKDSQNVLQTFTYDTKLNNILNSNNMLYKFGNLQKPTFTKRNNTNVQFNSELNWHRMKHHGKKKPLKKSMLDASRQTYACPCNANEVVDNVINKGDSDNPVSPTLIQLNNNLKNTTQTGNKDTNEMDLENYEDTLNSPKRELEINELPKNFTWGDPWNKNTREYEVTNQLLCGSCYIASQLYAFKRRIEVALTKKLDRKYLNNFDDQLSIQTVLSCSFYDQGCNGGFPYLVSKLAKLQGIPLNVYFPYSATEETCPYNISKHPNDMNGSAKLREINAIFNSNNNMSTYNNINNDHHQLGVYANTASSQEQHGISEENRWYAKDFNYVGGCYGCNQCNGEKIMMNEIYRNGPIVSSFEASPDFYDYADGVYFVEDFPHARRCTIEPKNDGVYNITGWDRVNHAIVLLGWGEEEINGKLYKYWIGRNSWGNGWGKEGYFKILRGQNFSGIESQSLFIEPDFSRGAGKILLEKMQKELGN
As to `N#CCCN1CCN(C2=NC(=O)/C(=C\c3ccc(-c4ccc(Cl)cc4)o3)S2)CC1`, the “% Inhibition @ 10 uM” value was determined as -2.8%.

Consider `COc1ccc2cc3cc(C(=O)N4CCN(Cc5ccccc5)CC4)sc3nc2c1`, for which the “% Inhibition @ 10 uM” value is 4.61%.

For the compound `CC(C)Cc1c(C#N)c(S)nc2c1CCCC2`, the “% Inhibition @ 10 uM” value is listed as 90.5%.

`CCOC(=O)C1=C(c2ccccc2)Nc2ncnn2C1c1cccc(O)c1` (centres unmarked): the “% Inhibition @ 10 uM” value came to 3.8%.

On to `COc1ccc(NC(=O)C2=C(C)NC(=O)NC2c2ccc(Br)cc2)cc1` (centres unmarked), for which the “% Inhibition @ 10 uM” value was determined as 57.9%.

For the compound `Cn1c2ccc(F)cc2c2nnc(S)nc21`, the “% Inhibition @ 10 uM” value is given as 74%.

With `Cc1ccc(C2C(C#N)=C(N)SC(N)=C2C#N)o1`, the “% Inhibition @ 10 uM” value is on record as 47.9%.

As to `O=C(O)CCS(=O)(=O)Cc1ccccc1F`, the “% Inhibition @ 10 uM” value was 1.27%.

Consider `COc1ccc(-n2c(=S)[nH]c3sc4c(c3c2=O)CCC4)cc1`, for which the “% Inhibition @ 10 uM” value was found to be 84.1%.

In the case of `COc1ccccc1-n1c(CNC(=O)c2cccc(C)c2)nnc1SCC(=O)Nc1nccs1`, the “% Inhibition @ 10 uM” value is reported as 2.12%.

As to `Cn1c(=O)c2c(nc(CN3CCc4ccccc4C3)n2CCc2ccccc2)n(C)c1=O`, the “% Inhibition @ 10 uM” value is recorded as 2%.

Consider `CC(=O)Nc1ccc(NC(=O)c2cccc(Cl)c2Cl)cc1`, for which the “% Inhibition @ 10 uM” value is 3.74%.

For the compound `O=C1c2cccnc2C(=O)N1c1ccccc1-c1ccccc1`, the “% Inhibition @ 10 uM” value came out at -2.29%.

For `N=C1S/C(=C\c2ccco2)C(=O)N1c1nccs1`, the “% Inhibition @ 10 uM” value is -3.74%.

For `Cc1cc(C)nc(SC(=O)c2ccc(Cl)cc2Cl)n1`, the “% Inhibition @ 10 uM” value is given as -5.13%.

With `CCC1(C)Cc2c(sc3nc(SCC(=O)c4ccccc4)nc(N)c23)CO1` (centres unmarked), the “% Inhibition @ 10 uM” value is reported as 0.992%.

For `CCOC(=O)c1c(NC(=O)/C=C/C(=O)O)sc2c1CCN(Cc1ccccc1)C2`, the “% Inhibition @ 10 uM” value is -1.92%.

Regarding `c1ccc2c(Cc3nn[nH]n3)c[nH]c2c1`, the “% Inhibition @ 10 uM” value came out at 85%.

`CC(C)Oc1ccc(-c2cc(C(=O)NCCCN3CCOCC3)c3ccccc3n2)cc1`: the “% Inhibition @ 10 uM” value came out at -12.3%.

Take `CCn1c(=S)[nH]c2sc3c(c2c1=O)CCCC3`: the “% Inhibition @ 10 uM” value is 42.2%.

`COc1ccc(-c2nc(CSc3nnc(C)n4c3cc3oc(C)cc34)c(C)o2)cc1`: the “% Inhibition @ 10 uM” value is 3.61%.

As for `CCCc1nc(N)c(C#N)c(-c2ccccc2)c1CC`, the “% Inhibition @ 10 uM” value worked out at -0.631%.

In the case of `Cc1cc(C)c2oc(C(=O)Nc3nnc(C)s3)cc(=O)c2c1`, the “% Inhibition @ 10 uM” value is recorded as -3.24%.

Turning to `CC(C)Cc1c(C#N)c(N)nc(SCC(=O)c2ccc(-c3ccccc3)cc2)c1C#N`, the “% Inhibition @ 10 uM” value is 16.2%.

As to `O=C(O)CN1C(=O)c2cc(Cl)c(Cl)cc2C1=O`, the “% Inhibition @ 10 uM” value was 3.67%.

Consider `CC(=O)NS(=O)(=O)c1ccc(NC(=O)COc2ccc(C)cc2)cc1`, for which the “% Inhibition @ 10 uM” value is on record as -0.473%.

As to `O=C(c1ccc(Oc2ccccc2)cc1)c1nc2c(n1O)CCCC2`, the “% Inhibition @ 10 uM” value is on record as 1.74%.

Turning to `CCOc1ccc(C2CC(=O)N3CN(Cc4cccnc4)CSC3=C2C#N)cc1` (centres unmarked), the “% Inhibition @ 10 uM” value was found to be 56%.

As to `C=CCOCC(O)CSc1nc(C)cc(C)n1` (centres unmarked), the “% Inhibition @ 10 uM” value is given as 3.48%.

In the case of `COc1ccc2nc(C)n3c4ccccc4c(NC(C)=O)c3c2c1`, the “% Inhibition @ 10 uM” value worked out at 2.4%.

`CCN(C(=O)CCc1ccccc1)c1nc(-c2ccccc2)cs1`: the “% Inhibition @ 10 uM” value is reported as -0.426%.

As for `CC(NC(=O)c1ccc(Br)cc1)C1COc2ccccc2O1` (centres unmarked), the “% Inhibition @ 10 uM” value is 3.24%.

Turning to `Nc1nc(S)nc2sc3c(c12)CCN(Cc1ccccc1)C3`, the “% Inhibition @ 10 uM” value came to 54.1%.

`CCCCCn1c(Br)nc2c1c(=O)[nH]c(=O)n2C`: the “% Inhibition @ 10 uM” value is 4.41%.

In the case of `O=C(NCc1ccc(F)cc1)c1noc2c1CCc1ccccc1-2`, the “% Inhibition @ 10 uM” value is -9.28%.

As for `CCc1ccc(C2c3c(oc4ccccc4c3=O)C(=O)N2c2nc(C)c(C(=O)OC)s2)cc1` (centres unmarked), the “% Inhibition @ 10 uM” value is -1.86%.

For `O=C(Nc1cccnc1)c1cc2n(n1)C(C(F)(F)F)CC(c1ccc(Br)cc1)N2` (centres unmarked), the “% Inhibition @ 10 uM” value is reported as 2.99%.

For `Cc1ccccc1OCC(O)CN1CCN(CC(O)COc2ccccc2C)CC1` (centres unmarked), the “% Inhibition @ 10 uM” value is -0.053%.

Turning to `O=C(COc1ccccc1)NC(Cc1c[nH]c2ccccc12)C(=O)O` (centres unmarked), the “% Inhibition @ 10 uM” value was determined as 10.2%.

Turning to `COC(=O)c1sccc1-n1c(S)c(C#N)c(N)c(C#N)c1=N`, the “% Inhibition @ 10 uM” value is reported as -2.21%.

In the case of `COc1ccccc1NC(=O)c1cc(OC)c(OC)c(OC)c1`, the “% Inhibition @ 10 uM” value is recorded as -5.67%.

As for `O=S(=O)(c1ccccc1)N1CCN(c2ccccc2)CC1`, the “% Inhibition @ 10 uM” value stood at 5.09%.

On to `Fc1ccccc1-n1cc(-c2ccccc2)nc1S`, for which the “% Inhibition @ 10 uM” value is listed as 45.3%.

With `Cc1nn(C)c2c1c(-c1ccccc1)cc(=O)n2Cc1cccc(F)c1`, the “% Inhibition @ 10 uM” value is 2.65%.

Turning to `CCOc1ccc(C(=O)CCN(C)CC(=O)O)cc1`, the “% Inhibition @ 10 uM” value is listed as 89.9%.

As for `c1ccc(C2CCC(NCc3ccncc3)CC2)cc1` (centres unmarked), the “% Inhibition @ 10 uM” value was found to be 97.8%.

As for `Cc1nc2c3ccccc3n3c(CCCC(=O)NC4CCN(Cc5ccccc5)CC4)nnc3n2n1`, the “% Inhibition @ 10 uM” value is given as 2.04%.

As to `c1cncc(C(c2c[nH]c3ccccc23)c2c[nH]c3ccccc23)c1`, the “% Inhibition @ 10 uM” value is given as 92.4%.

Take `CN(c1ccc(C(=O)Nc2ccc(F)cc2)cc1)S(=O)(=O)c1ccccc1`: the “% Inhibition @ 10 uM” value was -7.56%.

Consider `O=C1CC(c2nc(-c3ccccc3)cs2)C2(CCCCC2)O1` (centres unmarked), for which the “% Inhibition @ 10 uM” value is given as 4.08%.
